According to PubChem BioAssay AID493085 (Broad Institute, 2011):
Out of some 2,400 compounds screened, about 360 (15%) were called active. Inconclusive results (about 5%) are left out.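 Rule for the calls: active = falling-signal curve with half-maximal concentration at or below ten times the top tested dose; inconclusive = flat fit at 30 to 70% inhibition, or poor fit; inactive = signal rise, flat within 30%, or potency beyond limit.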 The list is a sample of the results. Entries with a potency or affinity are not part of this list.

Assay: Tet-On RFP internal-standard readout, HSF1 screen, dose response, cell-based, NIH3T3 R4, HSE-GFP and Tet-On RFP, cherry-pick, set 3 (AID 493085);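 note: cells heat shocked 2 h at 42 °C with doxycycline to induce reporters; 0% = neutral control wells and -100% = didemnin B control at 400 nM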
Settings: NIH3T3 R4 HSE-GFP/Tet-RFP reporter, fluorescence, 48 h; series mostly up to 19.5 µM; activity change, negative = inhibition: at the top concentration

Activity change, negative = inhibition, inactive:
CSc1ccccc1NC(=O)C1=CC(c2ccc(C)cc2)=NS(=O)(=O)N1C -10.2%
CCOc1ccc(NC(=S)Nc2ccc(OC(F)(F)F)cc2)cc1 -9.64%
Cc1[nH]c(=O)c(C#N)cc1-c1csc(-c2ccccc2)n1 0.405%
COC(=O)CCC(=O)NNC(=O)c1cccc(Br)c1 6.48%
COc1ccccc1CCC(=O)OCC(=O)Nc1cccc(S(=O)(=O)N2CCOCC2)c1 -6.16%
CCOC(=O)C1=C(C)N(CCC(=O)O)C(=O)NC1c1ccccc1Cl (centres undefined) -13.5%
COc1ccc(/C=C(\C#N)C(=O)Nc2cc(C)c(Cl)cc2OC)cc1O -14.6%
CSc1nccn1C(=O)c1ccccc1[N+](=O)[O-] -2.94%
Cc1ccc(-n2cc(C(=O)c3ccccc3O)cn2)cc1 -6.36%
O=C(CSc1nc2ccccc2s1)N/N=C/c1ccccc1C(=O)O -11.6%
CC(C)c1ccccc1-n1c(-c2cccnc2)n[nH]c1=S -4.65%
COc1ccccc1NC(=O)Cn1c(=O)c(N(C)C)c(N)n(C)c1=O 5.09%
COCCn1c(=O)[nH]c2cc(C(=O)NC3CCCCCC3)ccc2c1=O -0.369%
COc1cccc(NC(=O)CCSc2nnc3scc(-c4ccccc4)n23)c1 -3.84%
CCCC(NC(=O)COc1cc2c(c3oc(=O)cc(C)c13)CCC(C)(C)O2)C(=O)O (centres undefined) -3.98%
CC(C(=O)NC1CC(C)(C)NC(C)(C)C1)c1ccc([N+](=O)[O-])cc1 (centres undefined) 1.55%
CC(=O)c1cccc(NC(=O)CN2C(=O)c3ccccc3C2=O)c1 -1.97%
CCOc1ccc(/C=N/NC(=O)c2ccc(Cn3cc([N+](=O)[O-])cn3)o2)cc1 4.4%
NC(=S)N/N=C1\CC(n2nnnc2-c2ccccc2Cl)C2COC1O2 (centres undefined) -8.92%
COc1ccc(/C=N/Nc2nc(C)cc(=O)[nH]2)cc1OC 13.2%
COc1ccc(-c2nc(CNS(=O)(=O)c3ccc(OC)c(OC)c3)cs2)cc1 -23.9%
Cc1cccc(N2CCN(Cc3nc(-c4ccccc4Cl)oc3C)CC2)n1 1.41%
Oc1ccc(Br)cc1/C=N/Nc1ccccn1 25.6%
O=C(N/N=C/c1ccccn1)c1ccc([N+](=O)[O-])cc1 -7.84%
CCOC(=O)C[n+]1c(C)csc1C -3.68%
CCOc1ccc(NC(=O)C(C)NS(=O)(=O)c2ccc(NC(C)=O)cc2)cc1 (centres undefined) 5.38%
Cc1ccc(Cn2c(Sc3ncccn3)nc3c2c(=O)[nH]c(=O)n3C)cc1 -12.6%
Cc1nccn1Cc1cccc2ccccc12 -10.7%
CC(=O)NCCNC(=O)c1ccc(CSc2nc3ccccc3s2)cc1 5.39%
Cc1cc(=O)[nH]c2c1c(=O)[nH]n2C1CC(C)N(C)CC1C (centres undefined) -6.94%
C=CCOCCN(CCOCC=C)C1=NS(=O)(=O)c2ccccc21 3.73%
Cc1cc(OCC(=O)NCCc2ccc(S(N)(=O)=O)cc2)c2c(C)cc(=O)oc2c1 -1.48%
NS(=O)(=O)c1ccc(CCNCC#Cc2ccccc2)cc1 -3.99%
CCn1cc(C(=O)NCCCN2CC(C)CC(C)C2)c(=O)c2cc(S(=O)(=O)N(C)C)ccc21 (centres undefined) -8.74%
O=C(N1CCOCC1)C12CCC3CC(CC(C3)C1)C2 0.372%
CCCS(=O)(=O)c1cnc(C2COc3ccccc3O2)nc1N (centres undefined) -5.24%
C=CCn1c(C)nnc1SCC(=O)Nc1nc(C)c(C(=O)N(C)C)s1 -8.13%
O=C1CC(N2CCCCC2)C(=O)N1c1ccccc1 (centres undefined) 5.59%
Cc1ccc(-n2nc3c(=O)n(CCCC(=O)N4CCC(C(N)=O)CC4)nc(C)c3c2C)cc1 -0.762%
O=S(=O)(Nc1ccc2c(c1)OCCO2)c1cccs1 0.199%
CC1C(=O)C(C)C(c2ccco2)NC1c1ccco1 (centres undefined) -12.8%
Nc1nc2n(c1C(=O)c1ccccc1)CCC2 -5.46%
COc1ccc(N2CCN(CC(O)COCCOc3ccc(Br)cc3)CC2)cc1 (centres undefined) -12.8%
CC(C)(C)c1ccc(-c2nnc3sc(-c4ccccn4)nn23)cc1 -7.98%
Cn1c(C(=O)O)c(CC(=O)Nc2ccc3c(c2)OCCO3)c2ccccc21 -2.93%
CCCS(=O)(=O)N1CCCC(C(=O)N2CCC(Cc3ccccc3)CC2)C1 (centres undefined) -4.5%
CC(=O)Nc1ccc(-c2nnn(CC(=O)Nc3ccc4c(c3)OCO4)n2)cc1Cl -4.62%
O=C1Cc2ccccc2C(=O)N1c1cccc(Cl)c1 -1.22%
CC(C)CNC(=O)C1CCN(Cc2ccc(OCc3ccccc3)cc2)CC1 7.96%
CN(CC(=O)Nc1cccc(F)c1)CC(=O)Nc1cccc(S(N)(=O)=O)c1 14.2%
COc1cc(NC(=O)c2cc3cccc(OC)c3o2)cc(C(=O)Nc2cccc(C(F)(F)F)c2)c1 4.58%
COc1ccc(CN(C)C(=O)c2cc(S(=O)(=O)N3CCOCC3)ccc2N2CCCC2)cc1 1.5%
COc1ccc(S(=O)(=O)Nc2ccccc2C(=O)N2CCOCC2)cc1Cl -1.01%
Cc1noc(NS(=O)(=O)c2ccc(N3Cc4ccccc4C3=O)cc2)c1C -1.64%
CCCCN1C=CC(=C2C(=O)c3ccccc3C2=O)C=C1 -3.88%
Fc1ccccc1NC(=S)Nc1ccc(CN2CCOCC2)cc1 -7.41%
COC(=O)C1CCN(C(=O)c2sc3nc(-c4ccccc4)cn3c2C)CC1 -12.9%
CCOC(=O)c1sc2nc3c(cc2c1N)COC(C(C)C)C3 (centres undefined) 3.31%
CCOC(=O)c1n[nH]c(=O)c2ccccc12 -8.51%
CCCn1c(SCC(=O)c2c(C)[nH]c(C)c2C(=O)OCC)nc2ccccc21 -4.22%
Cc1cccc(Nc2nc(-c3ccc4c(c3)OCCO4)cs2)c1 6.28%
COc1cccc(-n2nnc3c(=O)n(Cc4ccccc4Cl)cnc32)c1 -9.31%
Nc1nc(Cl)nc(N(c2ccccc2)c2ccccc2)n1 3.98%
CCOC(=O)Cn1c(CCC(=O)O)ccc1-c1ccc(F)cc1 4.16%
COc1ccc(S(=O)(=O)/C(C#N)=C/Nc2cccc(OC)c2)cc1 -6.14%
O=S(=O)(Nc1ccncc1)c1ccc(Cl)cc1 -4.03%
NC(=O)c1nsc(C(=O)N(c2cccc(F)c2)C(C(=O)NC2CCCC2)c2ccco2)c1N (centres undefined) -7.03%
COc1ccc(C(=O)N2CCN=C2SCc2cccnc2)cc1OC -4.35%
CCN(C(=O)c1ccc2c(SCC(=O)O)c3c(nc2c1)CCC3)c1cc(Cl)ccc1OC -2.82%
CC(/C=N\NC(=O)c1cc(C)oc1C)=C\c1ccccc1 -1.55%
CCN(CC)C(=O)COC(=O)c1ccc(C)c(NC(=O)c2ccco2)c1 2.46%
CN1CCN(C(=O)/C(=C\c2cccs2)NC(=O)c2ccco2)CC1 0.189%
Cc1ccc(N(Cc2cc3ccc(C)cc3[nH]c2=O)C(=O)c2cccs2)cc1 -2.97%
CC1CCCN(c2ncnc3c2cnn3-c2ccc(Cl)cc2)C1 (centres undefined) -12.2%
CCOC(=O)N1CCC(Nc2ncnc3c2cnn3-c2ccc(Cl)cc2)CC1 12.7%
c1ccc2c(Nc3nc(-c4ccncc4)nc4ccccc34)cccc2c1 4.7%
COc1cc(CCCN2CCNC[C@@H]2Cc2ccc(O)cc2)cc(OC)c1OC 15.6%
O=C(COC(=O)c1ccccc1-n1cnnn1)c1ccc(F)cc1 5.1%
COc1cccc(-n2c(N)c(-c3nc4ccccc4[nH]3)sc2=S)c1 -11.7%
COc1ccc(/C=C/C(=O)NC(=S)NCCc2ccc(OC)c(OC)c2)cc1 -0.406%
COc1ccc(CC(=O)Nc2cc(C)on2)cc1 6.1%
COc1ccc(Nc2nc(Nc3ccc(OC)cc3)nc(-n3[nH]c(=O)c(C)c3C)n2)cc1 8.07%
COc1ccccc1C(O)(C(=O)N(NC(C)=O)c1ccccc1)c1ccccc1OC -9.05%
Cc1cccc(-c2nnc(NC(=O)c3cccs3)s2)c1 -3.98%
Cc1c(C(=O)Nc2ccc(F)cc2)sc2ncn(CC(=O)N3CCCCC3)c(=O)c12 2.93%
O=C(Nc1cccc(S(=O)(=O)N2CCOCC2)c1)c1ccccn1 -1.87%
O=[N+]([O-])c1cccc(-c2nnc(-c3ccccc3)o2)c1 -12.8%
O=[N+]([O-])c1ccc(NCCOc2ccccc2Cl)nc1 -4.68%
O=C(c1cccs1)n1nc(-c2ccco2)nc1SCc1ccccc1 -5.18%
NNC(=O)c1ccc(O)cc1O 9.83%
COc1cc(=O)[nH]c(SCC(=O)Nc2nc3c(s2)CCCC3)n1 -0.723%
CN(C)CCNC(=O)c1cc2c(s1)-c1ccc(Cl)cc1SC2 14.3%
O=C(Nc1nc(-c2cccs2)cs1)c1ccc(Cl)s1 -3.26%
CCCCC(=O)Nc1cccc(NC(=O)c2cccc(Br)c2)c1 8.02%
O=C(Nc1nncs1)c1ccc(F)c(S(=O)(=O)N2CCCCC2)c1 -13.1%
Cc1ccc(-c2csc(NC(=O)c3ccc(S(=O)(=O)N4CCc5ccccc54)cc3)n2)cc1 -13.1%
COc1cc2c(cc1OC)C(C(=O)NC1CC1)C1c3ccccc3CCN1C2=O (centres undefined) -14.3%
NC(=S)N/N=C/c1cc([N+](=O)[O-])ccc1OCCOc1ccccc1 16.2%
CCC(C)c1ccc(OCc2ccc(C(=O)O)o2)cc1 (centres undefined) -8.68%
NS(=O)(=O)c1cccc(NC(=O)CNC(=O)CC23CC4CC(CC(C4)C2)C3)c1 -9.43%
CCOc1ccccc1C(=O)Nc1ccc(NC(=O)c2ccccc2)cc1 6.61%
Cc1cc(C(=O)COC(=O)c2ccco2)c(C)n1Cc1ccco1 0.924%
C=CCOc1ccn(C)c(=O)n1 0.171%
O=C1OC2(CCCCC2)OC(=O)C1=CNc1nccs1 -3.79%
Cc1ccc(C)c(N2CCN(CCN3CCCCC3)CC2)c1 -5.89%
Oc1ccccc1-c1nnc(-c2ccc(C(F)(F)F)cc2)o1 0.933%
COC(=O)C1=C(C)Nc2c(c(=O)n(C)c(=O)n2C)C1c1cccc(O)c1 (centres undefined) -4.13%
CCC(=O)N1C(C(=O)N2CCCC2)CSC1c1ccc(OC)cc1 (centres undefined) 20.6%
CNC(=O)Cn1nc(C)c2ccccc2c1=O 6.08%
O=C(CNC(=O)C12CC3CC(CC(C3)C1)C2)NCc1ccccc1 -1.98%
Cc1cc(C)cc(N(CC(=O)Nc2ccc(Br)cc2)S(=O)(=O)c2c(C)[nH]c(=O)[nH]c2=O)c1 3.96%
CCOc1ccccc1Nc1nnc(SCc2nnc(-c3cc(OC)c(OC)c(OC)c3)o2)s1 -1.36%
COc1ccc(-n2c(-c3cccc(OC)c3)nc(=S)c3c2CCCC3)cc1 -11.1%
COc1ccc(N2C(=O)C(C)(C)C2c2c(O)ccc3ccccc23)cc1 (centres undefined) -9.55%
